Test results reported in PubChem BioAssay (NCATS).
Records with an inconclusive call do not appear. Entries that show only a call come without a potency. Calls of active or inactive are those of the source. Unless noted, calls follow the shape of the dose curve; as a rule, active = well fitted curve in the direction sought with a large enough effect; inconclusive = small, poorly fitted or top-dose-only effect, or effect the other way, or another doubt; inactive = no such curve, though single readings can be large or run the other way.

Assay: Nrf2 qHTS screen for inhibitors: Validation (AID 493153; active = well fitted inhibition curve with a large enough effect in the main read-out, with a control signal flat, not every such curve was filed as active)
Settings: A549 ARE-Fluc reporter, 18-24 h; Potency: luciferase luminescence; viability change: measured here: cytotoxicity max response; luciferase luminescence, at 46.1 µM (top of the series)
How it was run: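 In this counterscreened reporter format, each well gives two signals: CellTiter-Fluor fluorescence for cytotoxicity and ARE-luciferase luminescence for Nrf2 function. A549 ARE_Fluc cells in 5% FBS OPTI-MEM were exposed to compound titrations for 18-24 h.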

Row | Structure (SMILES) | Potency | viability change [%]
1 | CNC(=O)c1cc2c(cn1)[nH]c1ccccc12 | inactive | -3.36
2 | O=S(=O)(c1cccc2c(Cl)cccc12)N1CCCNCC1 | inactive | 2.63
3 | N#CC(C#N)=C(N)/C(C#N)=C/c1ccc(O)cc1 | inactive | 1.78
4 | CCCCCC(O)CCCC(=O)O (stereo unspecified) | inactive | 0.592
5 | Cn1c(=O)[nH]c2ncn(C)c2c1=O | inactive | 1.53
6 | CN1CCCC1CCOC(C)(c1ccccc1)c1ccc(Cl)cc1 (stereo unspecified) | inactive | -0.239
7 | CCCn1c(=O)c(C)cn2nc(N)nc12 | inactive | -13
8 | CCCCCCCCCC(=O)NC(CN1CCOCC1)[C@H](O)c1ccccc1 (stereo partly specified) | inactive | -4.61
9 | Cc1cc(Cn2cnc3c2C[C@@H](C(=O)O)N(C(=O)C(c2ccccc2)c2ccccc2)C3)ccc1N | inactive | 6.54
10 | CN1CC(O)C(O)C(O)C1CO (stereo unspecified) | inactive | 2.46
11 | NCCNS(=O)(=O)c1cccc2c(Cl)cccc12 | inactive | -10.5
12 | Cc1nc2n(c(=O)c1CCN1CCC(c3noc4cc(F)ccc34)CC1)CCCC2O (stereo unspecified) | inactive | 3.12
13 | CC(=O)SC1CC2=CC(=O)CC[C@]2(C)C2CC[C@@]3(C)C(CC[C@@]34CCC(=O)O4)C12 (stereo partly specified) | inactive | -9.73
14 | N[C@H](C(=O)O)[C@H](Cc1ccccc1)C(=O)O | inactive | -3.91
15 | CCCc1c(-c2ccc(O)cc2)nn(-c2ccc(O)cc2)c1-c1ccc(O)cc1 | inactive | -5.33
16 | CSC(=N)N | inactive | -21.7
17 | CC(C)[C@@H]1CC[C@@H](C)C[C@@H]1P(=O)(c1ccccc1)c1ccccc1 | inactive | -1.08
18 | Fc1ccc(CN(C2=NCCN2)c2c(Cl)cccc2Cl)cc1 | inactive | -18.2
19 | N[C@H](C(=O)O)[C@H]1C[C@@H]1C(=O)O | inactive | 2.9
20 | CC1=C(/C=C/C(C)=C/C=C/C(C)=C\C(=O)O)C(C)(C)CCC1 | inactive | 8.59
21 | COc1cc(CNC(=O)CCCCCCC(C)C)ccc1O | inactive | -9.77
22 | CN1C2CCC1CC(OC(c1ccccc1)c1ccccc1)C2 (stereo unspecified) | inactive | -14.9
23 | C=CCN1CCc2cc(O)c(O)cc2C(c2ccccc2)C1 (stereo unspecified) | inactive | -2.64
24 | C=CCN1CCc2c(cc(O)c(O)c2Br)[C@@H](c2ccccc2)C1 | inactive | -6.77
25 | COc1ccc(CCn2nnnc2C2(c3ccc(C)cc3)CC2)cc1 | inactive | 2.86
26 | Nc1ncnc2c1nc(Br)n2C1OC2COP(=O)(O)O[C@@H]2C1O (stereo partly specified) | inactive | 1.09
27 | Oc1ccc(/C=C/c2ccc(/C=C/c3ccc(O)cc3)c(Br)c2)cc1 | inactive | 2.12
28 | O[Si](CCCN1CCCCC1)(c1ccc(F)cc1)C1CCCCC1 (stereo unspecified) | inactive | -4.41
29 | N=S(=O)(O)Cc1noc2ccccc12 | inactive | 0.163
30 | CC(N)(Cc1ccc(O)c(O)c1)C(=O)O (stereo unspecified) | inactive | -0.588

Assay: qHTS for Inhibitors of Cell Surface uPA Generation: Validation Assay (AID 493164);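 also: RAW 264.7 macrophage cells exposed to compound for 18 h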
Settings: mouse cells, plasminogen activation; series mostly up to 38.3 µM
How it was run: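 Compounds are titrated over seven points (2.45 nM–38.3 uM final) onto pre-plated RAW 264.7 cells and incubated for 18 h. Retained intracellular ATP, measured with ATP-Lite, indicates blocked lethal factor entry.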

Row | Structure (SMILES) | outcome
31 | CNC(=O)c1cc2c(cn1)[nH]c1ccccc12 | inactive
32 | O=C1Nc2ccc(I)cc2/C1=C/c1cc(Br)c(O)c(Br)c1 | inactive
33 | O=S(=O)(c1cccc2c(Cl)cccc12)N1CCCNCC1 | inactive
34 | N#CC(C#N)=C(N)/C(C#N)=C/c1ccc(O)cc1 | inactive
35 | CCCCCC(O)CCCC(=O)O (stereo unspecified) | inactive
36 | Cn1c(=O)[nH]c2ncn(C)c2c1=O | inactive
37 | CN1CCCC1CCOC(C)(c1ccccc1)c1ccc(Cl)cc1 (stereo unspecified) | inactive
38 | CCCn1c(=O)c(C)cn2nc(N)nc12 | inactive
39 | CCCCCCCCCC(=O)NC(CN1CCOCC1)[C@H](O)c1ccccc1 (stereo partly specified) | inactive
40 | Nc1ccc2c3c(cccc13)C(=O)NC2=O | inactive
41 | Cc1cc(Cn2cnc3c2C[C@@H](C(=O)O)N(C(=O)C(c2ccccc2)c2ccccc2)C3)ccc1N | inactive
42 | CN1CC(O)C(O)C(O)C1CO (stereo unspecified) | inactive
43 | NCCNS(=O)(=O)c1cccc2c(Cl)cccc12 | inactive
44 | Cc1nc2n(c(=O)c1CCN1CCC(c3noc4cc(F)ccc34)CC1)CCCC2O (stereo unspecified) | inactive
45 | CC(=O)SC1CC2=CC(=O)CC[C@]2(C)C2CC[C@@]3(C)C(CC[C@@]34CCC(=O)O4)C12 (stereo partly specified) | inactive
46 | N[C@H](C(=O)O)[C@H](Cc1ccccc1)C(=O)O | inactive

Row | Structure (SMILES) | outcome
47 | CSC(=N)N | inactive
48 | CC(C)[C@@H]1CC[C@@H](C)C[C@@H]1P(=O)(c1ccccc1)c1ccccc1 | inactive
49 | N[C@H](C(=O)O)[C@H]1C[C@@H]1C(=O)O | inactive
50 | CC1=C(/C=C/C(C)=C/C=C/C(C)=C\C(=O)O)C(C)(C)CCC1 | inactive
51 | COc1cc(CNC(=O)CCCCCCC(C)C)ccc1O | inactive
52 | CN1C2CCC1CC(OC(c1ccccc1)c1ccccc1)C2 (stereo unspecified) | inactive
53 | C=CCN1CCc2cc(O)c(O)cc2C(c2ccccc2)C1 (stereo unspecified) | inactive
54 | Nc1nc2[nH]c(=O)cnc2c(=O)[nH]1 | inactive
55 | COc1ccc(CCn2nnnc2C2(c3ccc(C)cc3)CC2)cc1 | inactive
56 | Nc1ncnc2c1nc(Br)n2C1OC2COP(=O)(O)O[C@@H]2C1O (stereo partly specified) | inactive
57 | Oc1ccc(/C=C/c2ccc(/C=C/c3ccc(O)cc3)c(Br)c2)cc1 | inactive
58 | CC(O)C(O)[C@H]1CNc2nc(N)[nH]c(=O)c2N1 (stereo partly specified) | inactive
59 | O[Si](CCCN1CCCCC1)(c1ccc(F)cc1)C1CCCCC1 (stereo unspecified) | inactive
60 | N=S(=O)(O)Cc1noc2ccccc12 | inactive
61 | CC(N)(Cc1ccc(O)c(O)c1)C(=O)O (stereo unspecified) | inactive
